Assay results published in PubChem BioAssay.
Activity calls are given as the source filed them. Unless noted, the rule behind the calls is not given here.

Experiments:
[1] = tested on: XIP peptide (Xip251-270) binding; experiment: XIP fragment 251-270 binding compounds – biochemical, small-molecule microarray, fluorescence 635/667 nm, 0.1 µg/mL protein, primary screen (AID 1182); settings: fluorescent protein binding, 635 nm, higher = more signal, called active from +8 up or from −8 down
XIP peptide (Xip251-270) = experiment: compounds binding XIP fragment 251-270 – biochemical, small-molecule microarray, fluorescence 635/667 nm, 0.5 µg/mL protein, primary screen (AID 1183); settings: fluorescence 635 nm, higher = more signal
[2] = blood-stage malaria parasite viability loss – strain 3D7, DAPI fluorescence, 100 nL, primary screen (AID 1184);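 note: parasites grown inside human red blood cells in medium with human serum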; settings: P. falciparum 3D7 growth, 3 d, higher = more signal
[3] = target: Homeobox protein Hox-A13 (Mus musculus) (UniProt Q62424); experiment: disruptors of Hoxa13 oligonucleotide interaction – biochemical, fluorescence polarization, labeled oligonucleotide, primary screen (AID 1185); settings: Hoxa13:DNA binding, 15 min, higher = more signal, called active from +8 up or from −8 down
Sequence of Homeobox protein Hox-A13 (Mus musculus) (Q62424 whole entry, looked up): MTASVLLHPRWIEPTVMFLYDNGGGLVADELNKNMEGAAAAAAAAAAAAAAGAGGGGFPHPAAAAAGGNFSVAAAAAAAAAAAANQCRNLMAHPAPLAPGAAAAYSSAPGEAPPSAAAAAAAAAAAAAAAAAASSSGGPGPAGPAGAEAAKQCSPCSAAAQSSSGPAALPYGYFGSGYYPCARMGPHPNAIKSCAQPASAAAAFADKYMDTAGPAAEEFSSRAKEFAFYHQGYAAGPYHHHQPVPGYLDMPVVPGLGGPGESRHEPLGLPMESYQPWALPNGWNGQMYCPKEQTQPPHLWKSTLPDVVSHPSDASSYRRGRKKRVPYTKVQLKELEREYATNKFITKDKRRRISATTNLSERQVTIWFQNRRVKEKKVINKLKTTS

[4] = blockers of DNA damage checkpoint Chk1 activation – imaging, HeLa, hydroxyurea, phospho-Chk1 antibody, percent positive cells, primary screen (AID 1186); settings: hydroxyurea-induced phospho-Chk1 immunofluorescence imaging, higher = more signal
[5] = blockers of DNA damage checkpoint Chk1 activation – imaging, HeLa, hydroxyurea, phospho-Chk1 nuclear intensity, primary screen (AID 1187); settings: hydroxyurea-induced phospho-Chk1 immunofluorescence imaging, higher = more signal

Compound	composite z-score [1]	composite z-score (XIP peptide (Xip251-270))	z-score [2]	z-score [3]	z-score [4]	z-score [5]
C=CCNC(=O)[C@H]1[C@@H]2C(=O)O[C@@H](c3ccccc3)[C@@H](c3ccccc3)N2[C@@H](c2ccc(OCCO)cc2)[C@]12C(=O)N(C(=O)OCCOC)c1ccc(C#CCC(C(=O)OC)C(=O)OC)cc12	0.275 (inactive)	0.734	-1.82	-0.253 (inactive)	0.338 (inactive)	0.475 (inactive)
Cc1ccc(S[C@]2(C(=O)NCC(C)C)CC(=O)N(C(C)C)[C@@H]2c2ccc(CO)cc2I)cc1	0.708 (inactive)	0.689	-1.12	-2.86 (inactive)	-0.187 (inactive)	0.023 (inactive)
CCOC(=O)C1=CCC(c2ccncc2)N(S(=O)(=O)c2ccc(C)cc2)C1 (stereo unspecified)	0.373 (inactive)	0.835	-0.886	-4.63 (inactive)	0.0325 (inactive)	0.104 (inactive)
CCOC(=O)C=C1C[C@@H](c2cccc([N+](=O)[O-])c2)O[C@@H](c2cccc([N+](=O)[O-])c2)O1	0.232 (inactive)	0.673	-2.18	0.392 (inactive)	-0.447 (inactive)	-0.443 (inactive)
COc1ccc(C#Cc2ccc3c(c2)[C@]2(C(=O)N3)[C@H](c3ccccc3OCCO)N3[C@H](c4ccccc4)[C@H](c4ccccc4)OC(=O)[C@H]3[C@@H]2C(=O)NC[C@H](O)c2ccccc2)cc1	0.134 (inactive)	0.709	-2.01	-1.77 (inactive)	-0.11 (inactive)	0.108 (inactive)
CCOC(=O)C1=CCC(c2cccn2C(=O)OC(C)(C)C)N(S(=O)(=O)c2ccc(C)cc2)C1 (stereo unspecified)	0.153 (inactive)	0.732	-1.62	0.323 (inactive)	-1.06 (inactive)	-1.18 (inactive)
CCCCC=C[C@@H](NC(=O)C(C)(C)C)c1ccccc1	1.38 (inactive)	0.324	-0.501	-0.258 (inactive)	0.579 (inactive)	-0.124 (inactive)
C=C(COC)C(=O)CC[C@H](OC(C)=O)c1ccc(CO)o1	-0.153 (inactive)	0.626	-0.689	-4.72 (inactive)	-0.707 (inactive)	-0.842 (inactive)
C[N+](C)(C)CCCC[C@@H]1NC(=O)[C@H]2C[C@@H](C(=O)NCCCCCN)[C@@H](c3ccc(O)cc3)N2C1=O	0.528 (inactive)	0.69	0.435	-1.12 (inactive)	0.932 (inactive)	0.79 (inactive)
O=C1O[C@H](c2ccccc2)[C@H](c2ccccc2)N2[C@H]1[C@@H](C(=O)N1CCN(c3ncccn3)CC1)[C@]1(C(=O)Nc3ccc(C#CC4(O)CCCCCC4)cc31)[C@H]2c1ccc(O)cc1	1.48 (inactive)	0.817	-0.797	-1.28 (inactive)	-0.168 (inactive)	-0.101 (inactive)
COC(=O)C[C@H]1O[C@]2(C(=O)N(C)c3ccccc32)[C@@H](C)[C@@H]1[Si](C)(C)c1ccccc1	-0.182 (inactive)	0.428	-1.48	-7.09 (inactive)	-0.0412 (inactive)	0.192 (inactive)
